{"source": "PubChem BioAssay (NCATS)", "note": "Inconclusive results are not listed. The source made the active and inactive calls. Calls follow the shape of the dose curve; as a rule, active = well fitted inhibition curve with a large enough effect; inconclusive = small, poorly fitted or top-dose-only effect; inactive = flat fitted curve, though single readings scatter. % is scaled to controls: 0 for no effect and ±100 for the full control effect."}
{"target": "Voltage-gated inwardly rectifying potassium channel KCNH2 (Homo sapiens) (UniProt Q12809)", "sequence (Q12809 whole entry, looked up)": "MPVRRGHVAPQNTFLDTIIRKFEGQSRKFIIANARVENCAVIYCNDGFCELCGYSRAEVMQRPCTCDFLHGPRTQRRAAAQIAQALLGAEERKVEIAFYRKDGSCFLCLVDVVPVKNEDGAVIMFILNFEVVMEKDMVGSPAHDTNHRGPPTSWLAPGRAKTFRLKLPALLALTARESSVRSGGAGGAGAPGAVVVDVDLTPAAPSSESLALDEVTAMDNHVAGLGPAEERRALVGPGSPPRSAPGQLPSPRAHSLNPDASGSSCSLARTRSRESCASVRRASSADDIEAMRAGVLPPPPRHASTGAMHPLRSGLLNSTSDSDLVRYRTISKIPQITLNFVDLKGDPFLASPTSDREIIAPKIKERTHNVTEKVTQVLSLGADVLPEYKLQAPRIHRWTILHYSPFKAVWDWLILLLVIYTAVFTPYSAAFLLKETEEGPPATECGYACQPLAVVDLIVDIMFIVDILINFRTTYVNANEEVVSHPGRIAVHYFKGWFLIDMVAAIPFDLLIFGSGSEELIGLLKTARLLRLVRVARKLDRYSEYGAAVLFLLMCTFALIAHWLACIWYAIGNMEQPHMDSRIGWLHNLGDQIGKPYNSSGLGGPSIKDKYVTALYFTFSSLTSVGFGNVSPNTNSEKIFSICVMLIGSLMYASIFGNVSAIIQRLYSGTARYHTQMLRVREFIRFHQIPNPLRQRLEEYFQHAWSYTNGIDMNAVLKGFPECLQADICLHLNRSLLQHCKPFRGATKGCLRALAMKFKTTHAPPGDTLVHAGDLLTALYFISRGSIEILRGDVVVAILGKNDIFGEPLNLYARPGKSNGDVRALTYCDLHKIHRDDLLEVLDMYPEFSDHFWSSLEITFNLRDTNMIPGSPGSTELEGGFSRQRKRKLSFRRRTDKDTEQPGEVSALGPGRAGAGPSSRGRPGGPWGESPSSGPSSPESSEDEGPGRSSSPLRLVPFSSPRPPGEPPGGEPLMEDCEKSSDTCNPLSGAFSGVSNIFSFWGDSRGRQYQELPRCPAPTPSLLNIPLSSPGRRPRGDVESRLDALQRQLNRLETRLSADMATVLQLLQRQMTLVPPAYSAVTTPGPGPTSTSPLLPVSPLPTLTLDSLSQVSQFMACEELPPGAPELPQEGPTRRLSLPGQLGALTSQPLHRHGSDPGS", "test": "qHTS Assay for Small Molecule Inhibitors of the Human hERG Channel Activity (AID 588834);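 also: top concentration of the series differs between compounds; lower thallium flux fluorescence means stronger hERG block; nearly all actives have a fitted effect of over 50% in size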", "conditions": "U2OS BacMam hERG, FluxOR thallium flux fluorescence; series mostly up to 46.1 µM; activity change, negative = inhibition: at the top concentration", "method_in_brief": "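Homogeneous FluxOR thallium flux assay using hERG-expressing U2OS cells (BacMam). Compound treatment about 10 minutes preceded stimulation; reduced fluorescence taken as channel block.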"}
{"smiles": "CNC(C)(C)Cc1ccccc1", "activity change, negative = inhibition": "5.65% [at 20.6 µM] (inactive)"}
{"smiles": "O=C1OC(c2ccc(O)c(S(=O)(=O)O)c2)(c2ccc(O)c(S(=O)(=O)O)c2)c2c(Br)c(Br)c(Br)c(Br)c21", "activity change, negative = inhibition": "0.831% (inactive)"}
{"smiles": "COc1c2c(cc3c1OCO3)CCN(C)C2", "activity change, negative = inhibition": "6.16% [at 20.6 µM] (inactive)"}
{"smiles": "NC(=O)CS(=O)C(c1ccccc1)c1ccccc1", "note": "(stereo not given)", "activity change, negative = inhibition": "1.41% (inactive)"}
{"smiles": "CC(C)C[C@H](CN)CC(=O)O", "activity change, negative = inhibition": "-7.62% (inactive)"}
{"smiles": "CN1C(=O)NC(=O)C(C)(C2=CCCCC2)C1=O", "note": "(stereo not given)", "Potency": "inactive"}
{"smiles": "COP(=S)(OC)Oc1ccc(S(=O)(=O)N(C)C)cc1", "activity change, negative = inhibition": "5.52% (inactive)"}
{"smiles": "COc1cccc([C@@]2(O)CCCC[C@@H]2CN(C)C)c1", "activity change, negative = inhibition": "10.3% (inactive)"}
{"smiles": "O=c1[nH]oc2c1CCNC2", "Potency": "inactive"}
{"smiles": "CCCCCCC(=O)CCCCCC/C=C/C[C@@H](O)[C@H](O)[C@@](N)(CO)C(=O)O", "activity change, negative = inhibition": "-15.4% (inactive)"}
{"smiles": "c1ccc2c(c1)sc1ccccc12", "activity change, negative = inhibition": "136% (inactive)"}
{"smiles": "CN1C(=O)CCS(=O)(=O)C1c1ccc(Cl)cc1", "note": "(stereo not given)", "Potency": "inactive"}
{"smiles": "C[C@](O)(CS(=O)(=O)c1ccc(F)cc1)C(=O)Nc1ccc(C#N)c(C(F)(F)F)c1", "activity change, negative = inhibition": "4.13% (inactive)"}
{"smiles": "CN=C1CN(O)C(c2ccccc2)=c2cc(Cl)ccc2=N1", "activity change, negative = inhibition": "16.7% (inactive)"}
{"smiles": "NNc1ccccc1", "activity change, negative = inhibition": "3.85% (inactive)"}
{"smiles": "C[C@]12CC[C@@H]3c4ccc(OC(=O)N(CCCl)CCCl)cc4CC[C@H]3[C@@H]1CC[C@@H]2O", "activity change, negative = inhibition": "8.46% (inactive)"}
{"smiles": "COc1ccc2c(c1)C13CCCC[C@@H]1C(C2)N(C)CC3", "note": "(stereo not given in full)", "activity change, negative = inhibition": "-14.8% (inactive)"}
{"smiles": "NC(=O)c1cc([N+](=O)[O-])cc([N+](=O)[O-])c1", "activity change, negative = inhibition": "1.15% (inactive)"}
{"smiles": "CCC1(c2ccccc2)C(=O)N(COC)C(=O)N(COC)C1=O", "activity change, negative = inhibition": "8.15% (inactive)"}
{"smiles": "CC(C)(C)NCC(O)c1cc(Cl)c(N)c(C(F)(F)F)c1", "note": "(stereo not given)", "activity change, negative = inhibition": "-3.42% (inactive)"}
